# Laboratory results reported in PMC7862700, “An all-to-all approach to the identification of sequence-specific readers for epigenetic DNA modifications on cytosine”.
# Columns and labels:
# Assay in all cases: DAPPL (digital affinity profiling via proximity ligation, sequencing); 10 mM Tris-HCl pH 7.5, 50 mM NaCl, 1 mM DTT, 4% glycerol, room temperature, 30 min; GST-TFs on glutathione beads, 16-mer random dsDNA library, 0.1% formaldehyde crosslink after washing; high values mean tight binding
# FEV = molecular target: T1, FEV (Homo sapiens, UniProt Q99581 1-238); conditions: protein: recombinant; tags: N-terminal GST; dsDNA, one strand shown
# T1 sequence: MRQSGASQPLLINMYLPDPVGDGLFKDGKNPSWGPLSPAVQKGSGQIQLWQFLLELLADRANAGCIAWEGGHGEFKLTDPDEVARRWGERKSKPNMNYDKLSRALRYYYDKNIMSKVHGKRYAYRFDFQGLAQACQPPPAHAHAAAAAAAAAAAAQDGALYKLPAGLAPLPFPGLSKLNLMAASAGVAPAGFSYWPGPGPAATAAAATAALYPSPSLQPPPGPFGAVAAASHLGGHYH
# Outline: (§1)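 Human transcription factors were made in yeast as GST fusions, captured on glutathione beads and barcoded with DNA. With a tag-only sample included, the pool was incubated with 200 nmole of a random double-stranded 16-mer DNA library in Tris/NaCl/DTT/glycerol buffer at room temperature for 30 min, then crosslinked with 0.1% formaldehyde after washing, ligated by proximity, amplified and sequenced. For binding signal, each hexamer's read frequency for a factor is divided by its frequency for the tag-only sample.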
# ETV5 = ETV5 (Homo sapiens, UniProt P41161 1-510); conditions: protein: recombinant; tags: N-terminal GST; dsDNA, one strand shown
# Outline: as §1
# HSF1 = HSF1 (Homo sapiens, UniProt Q00613 1-529); conditions: protein: recombinant; tags: N-terminal GST; chain copies: 3; dsDNA, one strand shown
# Outline: as §1
# SPIC = molecular target: T2, SPIC (Homo sapiens, UniProt Q8N5J4 1-248); conditions: protein: recombinant; tags: N-terminal GST; dsDNA, one strand shown
# T2 sequence: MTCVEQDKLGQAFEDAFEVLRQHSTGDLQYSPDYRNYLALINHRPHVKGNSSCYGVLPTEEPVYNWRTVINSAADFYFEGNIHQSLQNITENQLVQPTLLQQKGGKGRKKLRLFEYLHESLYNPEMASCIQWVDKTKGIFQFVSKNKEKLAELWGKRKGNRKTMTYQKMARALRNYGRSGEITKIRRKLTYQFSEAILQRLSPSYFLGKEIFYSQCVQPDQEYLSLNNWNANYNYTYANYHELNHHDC
# Outline: as §1
# ELF4 = ELF4 (Homo sapiens, UniProt Q99607 1-663); conditions: protein: recombinant; tags: N-terminal GST; dsDNA, one strand shown
# Outline: as §1
# ELK4 = molecular target: T3, ELK4 (Homo sapiens, UniProt P28324-2 1-405); conditions: protein: recombinant; tags: N-terminal GST; dsDNA, one strand shown
# T3 sequence: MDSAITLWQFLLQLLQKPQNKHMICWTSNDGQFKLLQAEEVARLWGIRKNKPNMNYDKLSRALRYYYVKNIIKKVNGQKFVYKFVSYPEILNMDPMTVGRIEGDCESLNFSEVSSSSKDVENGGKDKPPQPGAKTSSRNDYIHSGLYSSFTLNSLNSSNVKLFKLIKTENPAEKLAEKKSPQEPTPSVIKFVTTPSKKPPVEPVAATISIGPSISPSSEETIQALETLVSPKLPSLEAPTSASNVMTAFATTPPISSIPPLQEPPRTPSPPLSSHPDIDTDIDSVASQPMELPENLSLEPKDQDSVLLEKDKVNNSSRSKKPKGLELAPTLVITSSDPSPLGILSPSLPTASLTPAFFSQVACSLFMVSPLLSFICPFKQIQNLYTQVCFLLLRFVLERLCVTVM
# Outline: as §1
# ETV2 = molecular target: T4, ETV2 (Homo sapiens, UniProt O00321 1-342); conditions: protein: recombinant; tags: N-terminal GST; dsDNA, one strand shown
# T4 sequence: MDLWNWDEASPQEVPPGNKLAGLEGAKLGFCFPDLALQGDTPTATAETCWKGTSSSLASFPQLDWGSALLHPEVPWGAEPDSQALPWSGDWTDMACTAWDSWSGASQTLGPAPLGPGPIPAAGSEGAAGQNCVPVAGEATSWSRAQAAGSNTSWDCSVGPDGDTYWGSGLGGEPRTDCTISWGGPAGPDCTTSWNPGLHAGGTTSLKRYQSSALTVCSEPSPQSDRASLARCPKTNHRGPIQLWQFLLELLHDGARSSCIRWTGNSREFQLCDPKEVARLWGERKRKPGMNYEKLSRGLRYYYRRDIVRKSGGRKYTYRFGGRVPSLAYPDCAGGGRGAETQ
# Outline: as §1
# ELF3 = molecular target: T5, ELF3 (Homo sapiens, UniProt P78545 1-371); conditions: protein: recombinant; tags: N-terminal GST; dsDNA, one strand shown
# T5 sequence: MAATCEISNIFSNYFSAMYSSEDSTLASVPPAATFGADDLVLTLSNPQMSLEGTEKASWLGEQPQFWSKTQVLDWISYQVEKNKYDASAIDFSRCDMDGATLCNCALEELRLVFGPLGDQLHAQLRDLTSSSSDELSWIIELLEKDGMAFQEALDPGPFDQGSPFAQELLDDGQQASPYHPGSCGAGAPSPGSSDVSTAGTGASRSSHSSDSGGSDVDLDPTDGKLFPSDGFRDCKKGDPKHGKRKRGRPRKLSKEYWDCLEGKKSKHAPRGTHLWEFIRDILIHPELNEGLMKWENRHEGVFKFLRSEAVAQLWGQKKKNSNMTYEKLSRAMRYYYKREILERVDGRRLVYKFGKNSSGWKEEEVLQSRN
# Outline: as §1
# CRX = CRX (Homo sapiens, UniProt O43186 1-299); conditions: protein: recombinant; tags: N-terminal GST; dsDNA, one strand shown
# Outline: as §1
# ETV1 = ETV1 (Homo sapiens, UniProt P50549 1-477); conditions: protein: recombinant; tags: N-terminal GST; dsDNA, one strand shown
# Outline: as §1
# ERF = molecular target: T6, ERF (Homo sapiens, UniProt P50548 1-548); conditions: protein: recombinant; tags: N-terminal GST; dsDNA, one strand shown
# T6 sequence: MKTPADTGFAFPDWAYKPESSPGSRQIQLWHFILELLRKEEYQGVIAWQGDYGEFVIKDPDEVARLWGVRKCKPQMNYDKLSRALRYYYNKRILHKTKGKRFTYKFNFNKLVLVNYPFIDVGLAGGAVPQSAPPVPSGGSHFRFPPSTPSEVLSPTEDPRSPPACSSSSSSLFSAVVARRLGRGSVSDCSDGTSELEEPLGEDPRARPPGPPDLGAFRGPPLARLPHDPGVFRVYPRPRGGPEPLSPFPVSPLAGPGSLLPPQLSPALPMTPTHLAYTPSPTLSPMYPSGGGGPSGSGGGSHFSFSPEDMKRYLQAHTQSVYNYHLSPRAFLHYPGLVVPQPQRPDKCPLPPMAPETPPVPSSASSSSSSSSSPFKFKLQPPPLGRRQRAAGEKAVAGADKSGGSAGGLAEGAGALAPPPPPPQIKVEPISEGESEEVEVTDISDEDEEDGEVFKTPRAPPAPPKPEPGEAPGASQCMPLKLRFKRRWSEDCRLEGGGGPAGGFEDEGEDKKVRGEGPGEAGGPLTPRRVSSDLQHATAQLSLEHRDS
# Outline: as §1
# ETV3L = molecular target: T7, ETV3L (Homo sapiens, UniProt Q6ZN32 1-361); conditions: protein: recombinant; tags: N-terminal GST; dsDNA, one strand shown
# T7 sequence: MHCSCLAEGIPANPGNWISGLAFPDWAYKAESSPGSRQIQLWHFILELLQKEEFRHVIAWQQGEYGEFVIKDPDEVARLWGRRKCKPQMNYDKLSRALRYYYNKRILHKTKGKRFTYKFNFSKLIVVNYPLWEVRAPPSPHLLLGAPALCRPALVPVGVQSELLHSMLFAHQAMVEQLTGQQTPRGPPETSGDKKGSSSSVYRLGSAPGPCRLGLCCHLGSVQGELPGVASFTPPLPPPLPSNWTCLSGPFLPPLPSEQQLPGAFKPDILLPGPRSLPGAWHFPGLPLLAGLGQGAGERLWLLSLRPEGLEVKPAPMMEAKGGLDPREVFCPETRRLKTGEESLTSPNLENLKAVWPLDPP
# Outline: as §1
# ETS2 = molecular target: T8, ETS2 (Homo sapiens, UniProt P15036 1-469); conditions: protein: recombinant; tags: N-terminal GST; dsDNA, one strand shown
# T8 sequence: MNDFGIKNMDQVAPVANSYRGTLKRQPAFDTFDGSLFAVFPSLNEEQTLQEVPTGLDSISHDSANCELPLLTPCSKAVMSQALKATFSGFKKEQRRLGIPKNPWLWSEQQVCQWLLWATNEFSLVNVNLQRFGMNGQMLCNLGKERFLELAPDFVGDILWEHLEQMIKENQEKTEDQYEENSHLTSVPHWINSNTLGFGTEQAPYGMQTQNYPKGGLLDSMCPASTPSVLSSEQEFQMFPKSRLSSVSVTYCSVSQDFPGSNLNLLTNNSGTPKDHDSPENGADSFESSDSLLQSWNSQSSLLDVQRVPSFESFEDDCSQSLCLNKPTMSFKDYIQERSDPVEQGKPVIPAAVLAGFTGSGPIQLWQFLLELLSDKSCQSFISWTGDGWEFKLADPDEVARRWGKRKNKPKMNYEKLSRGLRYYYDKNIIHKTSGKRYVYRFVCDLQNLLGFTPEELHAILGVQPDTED
# Outline: as §1
# SPDEF = molecular target: T9, SPDEF (Homo sapiens, UniProt O95238 1-335); conditions: protein: recombinant; tags: N-terminal GST; dsDNA, one strand shown
# T9 sequence: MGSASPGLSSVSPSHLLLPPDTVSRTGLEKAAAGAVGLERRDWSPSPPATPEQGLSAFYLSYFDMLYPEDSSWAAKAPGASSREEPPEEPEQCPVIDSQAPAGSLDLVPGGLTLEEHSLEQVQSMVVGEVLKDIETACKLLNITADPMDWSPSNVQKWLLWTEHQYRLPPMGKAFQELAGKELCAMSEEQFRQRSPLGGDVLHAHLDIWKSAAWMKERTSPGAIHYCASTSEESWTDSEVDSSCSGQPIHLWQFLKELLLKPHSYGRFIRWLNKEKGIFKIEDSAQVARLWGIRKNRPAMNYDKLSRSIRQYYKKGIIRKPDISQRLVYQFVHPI
# Outline: as §1
# ETV7 = molecular target: T10, ETV7 (Homo sapiens, UniProt Q9Y603 1-341); conditions: protein: recombinant; tags: N-terminal GST; dsDNA, one strand shown
# T10 sequence: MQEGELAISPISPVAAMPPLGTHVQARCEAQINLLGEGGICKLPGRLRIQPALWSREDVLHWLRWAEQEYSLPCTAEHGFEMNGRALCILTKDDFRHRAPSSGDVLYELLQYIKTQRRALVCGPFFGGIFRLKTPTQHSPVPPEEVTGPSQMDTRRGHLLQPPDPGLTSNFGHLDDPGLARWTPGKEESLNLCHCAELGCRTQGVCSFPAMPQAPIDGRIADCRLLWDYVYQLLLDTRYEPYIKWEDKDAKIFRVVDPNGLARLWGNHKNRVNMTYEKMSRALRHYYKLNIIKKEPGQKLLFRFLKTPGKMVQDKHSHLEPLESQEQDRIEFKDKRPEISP
# Outline: as §1
# ELF5 = molecular target: T11, ELF5 (Homo sapiens, UniProt Q9UKW6-2 1-255); conditions: protein: recombinant; tags: N-terminal GST; dsDNA, one strand shown
# T11 sequence: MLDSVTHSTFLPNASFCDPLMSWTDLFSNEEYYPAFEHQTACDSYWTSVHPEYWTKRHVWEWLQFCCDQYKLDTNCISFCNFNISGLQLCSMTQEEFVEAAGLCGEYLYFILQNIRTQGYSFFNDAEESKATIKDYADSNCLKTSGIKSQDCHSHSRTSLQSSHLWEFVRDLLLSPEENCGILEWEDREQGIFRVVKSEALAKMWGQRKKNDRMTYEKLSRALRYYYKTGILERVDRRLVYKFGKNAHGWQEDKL
# Outline: as §1
# ETV3 = molecular target: T12, ETV3 (Homo sapiens, UniProt P41162-2 1-143); conditions: protein: recombinant; tags: N-terminal GST; dsDNA, one strand shown
# T12 sequence: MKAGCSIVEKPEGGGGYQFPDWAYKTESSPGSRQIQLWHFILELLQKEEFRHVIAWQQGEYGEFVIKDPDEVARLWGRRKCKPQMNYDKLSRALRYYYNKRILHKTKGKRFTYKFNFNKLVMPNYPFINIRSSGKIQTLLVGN
# Outline: as §1
# ETV6 = ETV6 (Homo sapiens, UniProt P41212 1-452); conditions: protein: recombinant; tags: N-terminal GST; dsDNA, one strand shown
# Outline: as §1
# HSF1, sequence (Q00613 whole entry): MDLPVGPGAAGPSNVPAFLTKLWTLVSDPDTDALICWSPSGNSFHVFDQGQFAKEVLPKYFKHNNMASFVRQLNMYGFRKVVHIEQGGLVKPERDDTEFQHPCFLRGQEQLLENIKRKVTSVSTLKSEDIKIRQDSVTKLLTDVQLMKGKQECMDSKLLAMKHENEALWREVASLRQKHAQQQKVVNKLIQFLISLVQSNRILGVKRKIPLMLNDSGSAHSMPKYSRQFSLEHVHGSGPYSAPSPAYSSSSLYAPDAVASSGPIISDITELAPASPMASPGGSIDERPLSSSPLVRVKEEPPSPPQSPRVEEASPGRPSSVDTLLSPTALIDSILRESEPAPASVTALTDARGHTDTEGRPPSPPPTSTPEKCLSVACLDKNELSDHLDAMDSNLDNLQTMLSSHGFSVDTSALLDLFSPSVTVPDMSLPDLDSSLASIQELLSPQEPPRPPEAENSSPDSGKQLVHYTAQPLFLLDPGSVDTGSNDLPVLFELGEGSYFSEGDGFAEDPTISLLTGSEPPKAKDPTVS
# ETV6, sequence (P41212 whole entry): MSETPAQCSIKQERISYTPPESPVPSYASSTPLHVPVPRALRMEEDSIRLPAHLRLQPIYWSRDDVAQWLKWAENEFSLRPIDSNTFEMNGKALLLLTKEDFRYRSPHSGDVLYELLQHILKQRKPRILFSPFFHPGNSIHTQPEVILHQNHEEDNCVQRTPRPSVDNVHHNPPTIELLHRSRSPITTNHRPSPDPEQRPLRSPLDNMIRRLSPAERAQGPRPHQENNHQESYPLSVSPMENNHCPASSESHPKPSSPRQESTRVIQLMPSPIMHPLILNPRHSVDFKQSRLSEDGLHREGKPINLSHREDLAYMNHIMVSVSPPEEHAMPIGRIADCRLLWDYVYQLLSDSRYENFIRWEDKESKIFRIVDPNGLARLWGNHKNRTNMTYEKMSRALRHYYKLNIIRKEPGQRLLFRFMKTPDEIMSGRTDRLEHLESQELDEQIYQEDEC
# ETV5, sequence (P41161 whole entry): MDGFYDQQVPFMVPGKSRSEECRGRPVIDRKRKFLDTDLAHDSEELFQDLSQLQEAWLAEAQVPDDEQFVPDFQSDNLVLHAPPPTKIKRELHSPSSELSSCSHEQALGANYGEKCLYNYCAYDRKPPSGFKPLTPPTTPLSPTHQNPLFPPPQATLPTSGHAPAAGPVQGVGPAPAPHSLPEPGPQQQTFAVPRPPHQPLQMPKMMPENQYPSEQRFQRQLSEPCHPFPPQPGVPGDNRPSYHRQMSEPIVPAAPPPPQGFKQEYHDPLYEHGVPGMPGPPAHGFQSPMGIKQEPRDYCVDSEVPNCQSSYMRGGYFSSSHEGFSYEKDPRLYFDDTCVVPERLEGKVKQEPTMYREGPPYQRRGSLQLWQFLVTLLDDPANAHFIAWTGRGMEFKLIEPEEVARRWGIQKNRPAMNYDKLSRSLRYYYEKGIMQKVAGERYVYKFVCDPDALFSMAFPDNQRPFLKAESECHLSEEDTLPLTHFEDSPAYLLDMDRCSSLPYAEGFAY
# ELF4, sequence (Q99607 whole entry): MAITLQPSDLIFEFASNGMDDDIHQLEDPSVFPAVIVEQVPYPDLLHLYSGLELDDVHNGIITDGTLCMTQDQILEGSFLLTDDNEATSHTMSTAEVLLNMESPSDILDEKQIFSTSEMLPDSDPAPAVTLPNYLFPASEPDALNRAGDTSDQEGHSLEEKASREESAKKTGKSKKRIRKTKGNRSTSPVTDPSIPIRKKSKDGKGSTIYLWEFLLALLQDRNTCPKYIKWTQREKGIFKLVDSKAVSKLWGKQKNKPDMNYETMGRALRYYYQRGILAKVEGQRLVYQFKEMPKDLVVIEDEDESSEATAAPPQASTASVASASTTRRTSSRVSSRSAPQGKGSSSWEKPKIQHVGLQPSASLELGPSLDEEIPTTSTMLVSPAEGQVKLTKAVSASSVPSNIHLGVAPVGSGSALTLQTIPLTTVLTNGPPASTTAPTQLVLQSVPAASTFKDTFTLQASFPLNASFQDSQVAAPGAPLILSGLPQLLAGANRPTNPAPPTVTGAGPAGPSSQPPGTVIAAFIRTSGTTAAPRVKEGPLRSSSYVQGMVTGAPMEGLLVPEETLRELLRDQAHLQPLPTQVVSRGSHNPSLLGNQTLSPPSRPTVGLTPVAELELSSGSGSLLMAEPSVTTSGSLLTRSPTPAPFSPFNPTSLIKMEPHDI
# ETV1, sequence (P50549 whole entry): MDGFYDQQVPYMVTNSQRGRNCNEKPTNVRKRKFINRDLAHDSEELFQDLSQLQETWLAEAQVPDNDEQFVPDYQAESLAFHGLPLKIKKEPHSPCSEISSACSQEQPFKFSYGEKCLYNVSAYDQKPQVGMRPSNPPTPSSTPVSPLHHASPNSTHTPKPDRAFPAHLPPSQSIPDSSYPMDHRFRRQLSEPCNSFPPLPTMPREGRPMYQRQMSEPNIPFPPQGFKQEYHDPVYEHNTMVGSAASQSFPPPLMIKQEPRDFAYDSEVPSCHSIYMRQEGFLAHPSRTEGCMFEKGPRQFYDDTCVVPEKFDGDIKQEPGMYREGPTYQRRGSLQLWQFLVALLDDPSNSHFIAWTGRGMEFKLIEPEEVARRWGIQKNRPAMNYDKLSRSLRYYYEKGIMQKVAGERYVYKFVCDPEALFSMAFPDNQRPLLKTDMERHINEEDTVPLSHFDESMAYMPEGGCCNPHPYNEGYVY
# CRX, sequence (O43186 whole entry): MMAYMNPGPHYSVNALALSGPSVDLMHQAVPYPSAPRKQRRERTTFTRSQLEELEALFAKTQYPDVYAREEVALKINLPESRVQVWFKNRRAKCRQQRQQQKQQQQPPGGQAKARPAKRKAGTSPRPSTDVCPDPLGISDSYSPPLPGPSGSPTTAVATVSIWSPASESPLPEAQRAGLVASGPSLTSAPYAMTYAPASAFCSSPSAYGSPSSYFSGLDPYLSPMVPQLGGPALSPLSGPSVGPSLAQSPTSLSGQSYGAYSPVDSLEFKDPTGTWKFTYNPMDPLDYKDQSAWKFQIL
sequence,measurement,setting,value
ACTGCT,binding signal,FEV,"1.48 fold enrichment (6-mer frequency, TF over GST control)"
same,binding signal,ETV5,"1.41 fold enrichment (6-mer frequency, TF over GST control)"
same,binding signal,HSF1,"1.19 fold enrichment (6-mer frequency, TF over GST control)"
same,binding signal,SPIC,"1.56 fold enrichment (6-mer frequency, TF over GST control)"
same,binding signal,ELF4,"1.3 fold enrichment (6-mer frequency, TF over GST control)"
same,binding signal,ELK4,"1.54 fold enrichment (6-mer frequency, TF over GST control)"
same,binding signal,ETV2,"1.26 fold enrichment (6-mer frequency, TF over GST control)"
same,binding signal,ELF3,"1.32 fold enrichment (6-mer frequency, TF over GST control)"
same,binding signal,CRX,"1.21 fold enrichment (6-mer frequency, TF over GST control)"
same,binding signal,ETV1,"1.33 fold enrichment (6-mer frequency, TF over GST control)"
same,binding signal,ERF,"1.27 fold enrichment (6-mer frequency, TF over GST control)"
same,binding signal,ETV3L,"1.41 fold enrichment (6-mer frequency, TF over GST control)"
same,binding signal,ETS2,"1.38 fold enrichment (6-mer frequency, TF over GST control)"
same,binding signal,SPDEF,"1.26 fold enrichment (6-mer frequency, TF over GST control)"
same,binding signal,ETV7,"1.4 fold enrichment (6-mer frequency, TF over GST control)"
same,binding signal,ELF5,"1.33 fold enrichment (6-mer frequency, TF over GST control)"
same,binding signal,ETV3,"1.42 fold enrichment (6-mer frequency, TF over GST control)"
same,binding signal,ETV6,"1.33 fold enrichment (6-mer frequency, TF over GST control)"
